# Experimental data: PubChem BioAssay AID485364 (National Center for Advancing Translational Sciences (NCATS), 2010)
# In all, about 360,000 compounds went through this assay and about 11,000 (3.1%) were called active. Where a call stands in place of a potency, no number is given. Another 4% or so got no clear call; they are omitted. Calls come from the whole dose curve; as a rule, active = well fitted inhibition curve with a large enough effect; inconclusive = small, poorly fitted or top-dose-only effect; inactive = no such curve, though single readings can be large or run the other way. Only a selection was taken, and actives are over-represented in it overall.
# Target: Schistosoma mansoni thioredoxin glutathione reductase (TGR) (UniProt Q962Y6)
# Assay: qHTS Assay for the Inhibitors of Schistosoma Mansoni Peroxiredoxins; note: nearly all actives have a fitted effect of over 60% in size
# Settings: purified TGR, DTNB reduction, TNB absorbance 405 nm; series mostly up to 114 µM
# How it was run: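 TGR 20 nM + NADPH 100 uM (dispensed conc.), cpd preinc 15 min RT; start with NADPH (500 uM addition) then DTNB (15 mM addition). Kinetic TNB absorbance, 405 nm filter. Four-parameter Hill fit across titration.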
# Potency is the fitted concentration of half-maximal effect.
row,SMILES,Potency
1,COc1ccc(CCNC(=O)CCCCn2c(=O)c3ccccc3n(Cc3ccccc3C)c2=O)cc1OC,inactive
2,COc1ccc(/C=C/C(=O)OCC(=O)Nc2cccc(Oc3ccccc3)c2)c(OC)c1,inactive
3,O=C(NN1C(=O)C2C3C=CC(O3)C2C1=O)c1ccncc1 (stereo not given),20 µM (active)
4,COc1ccc(NC(=O)CSc2nnc(-c3nnn(-c4ccc(F)cc4)c3C)o2)cc1,inactive
5,O=c1oc(-c2ccco2)nc2sc3c(c12)CCCCC3,inactive
6,CCn1c2ccc(F)cc2c2nnc(SCCN3CCOCC3)nc21,inactive
7,COc1ccc(Cl)cc1C(=O)NNC(=S)NC(=O)/C=C/c1ccco1,inactive
8,Cc1ccc(CNC(=O)CCC(=O)N2Cc3ccccc3Oc3ncccc32)cc1,inactive
9,CC1=Nc2cc(C(=O)NCc3ccc(C)cc3)ccc2Sc2ccc(Cl)cc21,inactive
10,CCN1C(=O)[C@H]2[C@@H](c3ccc(-c4ccc(F)cc4)cc3)N[C@@](Cc3ccccc3)(C(=O)OC)[C@H]2C1=O,inactive
11,Cc1ccc(/C=C/C(=O)O)cc1S(=O)(=O)N1CCC(Cc2ccccc2)CC1,25.1 µM (active)
12,Cc1ccc(C)c(NC(=O)Cn2ccn(-c3ccc(F)cc3)c(=O)c2=O)c1,inactive
13,Cc1ccc(S(=O)(=O)N2CCN(S(=O)(=O)N3CCOCC3)CC2)cc1,inactive
14,O=C(NCc1ccco1)c1nc2ncccn2n1,inactive
15,CCc1nc2cccnc2n1-c1ccc(CC(=O)Nc2c(C)cccc2C)cc1,inactive
16,COc1ccc(C2CC(c3cccs3)=NN2c2ccc(F)cc2)cc1OC (stereo not given),56.2 µM (active)
17,Cc1ccc(-c2c3c(=O)n(C)c(=O)n(C)c3cn2-n2cnnc2)cc1,39.8 µM (active)
18,CCn1c(SCC(=O)Nc2nccs2)nnc1-c1ccco1,inactive
19,COC(=O)[C@@]12CCCN1[C@H](c1ccc(-c3ccc(F)cc3)c(OC)c1)[C@H]1C(=O)N(C)C(=O)[C@H]12,inactive
20,COc1ccc(CNc2nc(-c3ccc(Cl)cc3)nn2C(=O)c2ccccc2)cc1,inactive

row,SMILES,Potency
1,CCc1ccccc1NC(=O)c1ccc(F)c(S(=O)(=O)NC2CCCCCC2)c1,inactive
2,Cc1ccc(-c2cc(C(=O)NC3CCN(Cc4ccccc4)CC3)c3ccccc3n2)cc1,inactive
3,CCN1CCN(CCCNC(=O)c2cnn(-c3ccc(C)cc3C)c2C2CCN(C(=O)OC(C)(C)C)CC2)CC1,inactive
4,COc1ccc(N2CCN(C3CC(=O)N(c4ccc5c(c4)OCCO5)C3=O)CC2)cc1 (stereo not given),inactive
5,CC1=C(C)CC(C(=O)NC(C)CCc2ccccc2)C(C(=O)O)C1 (stereo not given),inactive
6,CCOc1ccc(CC(=O)NCCc2csc3nc(-c4ccccc4F)nn23)cc1,inactive
7,CCOc1ccc(CN(CCCl)CCCl)cc1C(=O)OC,14.1 µM (active)
8,COCCCn1c(CCC(=O)O)ccc1-c1ccc(F)cc1,44.7 µM (active)
9,COc1ccc(OCCC(=O)c2ccc(OC)cc2)cc1,1.78 µM (active)
10,C=CC1C(OC2OC(CO)C(O)C(O)C2O)OC=C(C(=O)OC)C1CC1CC(=O)CC(CC(=O)CCc2ccc(O)cc2)O1 (stereo not given),inactive
11,CC(C)c1ccc2oc(-c3cc(NC(=O)c4cccs4)ccc3Cl)nc2c1,inactive
12,Cc1ccccc1CS(=O)(=O)CC1Nc2ccc(C(=O)NCc3ccc(Cl)cc3)cc2NC1=O (stereo not given),inactive
13,O=C1C(=O)N(CCN2CCOCC2)C(c2ccccn2)/C1=C(/O)c1ccc(Cl)cc1 (stereo not given),20 µM (active)
14,CCOC(=O)c1ccccc1NC(=O)c1sc2nc(-c3ccc(F)cc3)cn2c1C,inactive
15,Cc1cc(C)n(CCNC(=O)CC2C(=O)NCCN2Cc2ccc(C)o2)n1 (stereo not given),39.8 µM (active)
16,CCOc1ccc(NC(=O)CCc2c(C)nn(-c3ccc(N4CCCC4)nn3)c2C)cc1,inactive
17,CC1=Nc2cc(C(=O)N3CCC(C)CC3)ccc2Sc2ccc(Cl)cc21,inactive
18,COc1ccc(/C=C(/NC(=O)c2ccco2)C(=O)Nc2ccc(C(C)=O)cc2)cc1,inactive
19,O=S(=O)(Nc1ccc2nc(-c3cccc(Cl)c3)oc2c1)c1ccccc1,inactive
20,O=C(Nc1ccc2nc(SCC(=O)N3CCCc4ccccc43)sc2c1)c1ccc(Cl)cc1,inactive

row,SMILES,Potency
1,O=C1CN(C(=O)COC(=O)C2CC(=O)N(Cc3ccco3)C2)c2ccccc2N1 (stereo not given),39.8 µM (active)
2,CCc1ccccc1NS(=O)(=O)c1ccc2nc(-c3ccccc3)[nH]c2c1,inactive
3,COC(=O)c1cccc(Cn2nnc3sc4c(c3c2=O)CCC(C(C)(C)C)C4)c1 (stereo not given),inactive
4,Cc1cccc(CC(=O)N2CC(=O)Nc3ccc(F)cc3C2c2ccccc2)c1 (stereo not given),inactive
5,Cc1onc(-c2c(Cl)cccc2Cl)c1C(=O)c1c[nH]c(C(=O)NC2CC2)c1,inactive
6,CN(CCOc1ccccc1)C(=O)c1cc(COc2c(F)cccc2F)on1,inactive
7,CNC(=O)c1c(NC(NC(=O)c2ccco2)C(=O)c2ccc(Cl)cc2)sc2c1CCCC2 (stereo not given),25.1 µM (active)
8,COc1ccc(N=C2SC(C(=O)Nc3ccc(F)cc3)CC(=O)N2C)cc1 (stereo not given),inactive
9,O=C(NCC1CCCO1)/C(=C\c1ccco1)NC(=O)c1ccccc1 (stereo not given),inactive
10,Cc1ccc(NC(=O)/C(=C\c2ccccc2)NC(=O)c2ccco2)cc1,inactive
11,COCCNC(=O)c1ccc2c(c1)N=C(C)c1cc(C)ccc1S2,inactive
12,COC(=O)c1ccc(CSc2ccc3nnc(-c4ccccc4)n3n2)o1,56.2 µM (active)
13,CSc1nc2ccc(C)cc2c(=O)n1-c1cccnc1,inactive
14,CCOC(=O)c1ccc(NC(=O)CCS(=O)(=O)c2ccc3c(c2)oc(=O)n3C)cc1,inactive
15,Fc1cccc(Cl)c1CSc1ccc(-c2ccco2)nn1,17.8 µM (active)
16,C[C@@H]1NC(=O)c2cc([N+](=O)[O-])cc(F)c2NCCC[C@@H](C(N)=O)NC(=O)[C@H](CC(N)=O)NC1=O,inactive
17,NC(=O)C1CCN(C(=O)/C(=C/c2ccco2)NC(=O)c2ccccc2)CC1,inactive
18,COc1ccccc1CNc1nccn(-c2ccc(F)cc2)c1=O,inactive
19,O=C(CSC1CC(=O)N(CCc2ccccc2)C1=O)Nc1ccc(Cl)cc1 (stereo not given),inactive
20,Cc1cccc(CSc2ccc(-c3cccs3)nn2)c1,inactive
